PubChem BioAssay AID1159580 (chemical genetic matrix, 2015)
About 2,000 (36%) of roughly 5,500 compounds were called active. Another 18% or so got no clear call; they are omitted. Cut-off read from the data, not from the text of the source: active = normalized growth mostly below about 0.91 (no sharp cut-off); inconclusive = no clear call, values can overlap the other calls; inactive = mostly above about 0.92. The list shows a part of the results.

Assay: chemical genetic growth profiling, strain panel (AID 1159580);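 note: tested at 20 µM; growth read once vehicle control cultures reached saturation at 30 °C; 1 = growth at the plate median or of vehicle wells; lower values mean less growth of the strain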
Settings: growth OD

Measured: normalized growth

CC(=O)CC1CCCCN1 (configuration not stated)
inactive: S. cerevisiae deletion strains, locus YJR075W, strain HOC1, hits give low values 1.01 | S. cerevisiae deletion strains, locus YKL009W, strain mrt4, hits give low values 0.996 | S. cerevisiae deletion strains, locus YKL068W, hits give low values 1 | S. cerevisiae deletion strains, locus YKL085W, strain MDH1 (second series), hits give low values 0.983 | S. cerevisiae deletion strains, locus YKL085W, strain MDH1, hits give low values 0.983 | S. cerevisiae deletion strains, locus YKL160W, strain elf1, hits give low values 1.02 | S. cerevisiae deletion strains, locus YKL190W, strain CNB1, hits give low values 1.02 | S. cerevisiae deletion strains, locus YKR001C, strain vps1, hits give low values 0.994 | S. cerevisiae deletion strains, locus YKR026C, strain gcn3, hits give low values 1.02 | S. cerevisiae deletion strains, locus YKR091W, strain srl3, hits give low values 1.02 | S. cerevisiae deletion strains, locus YLL001W, strain dnm1, hits give low values 1.02 | S. cerevisiae deletion strains, locus YLL026W, hits give low values 1.02 | S. cerevisiae deletion strains, locus YLL041C, strain sdh2, hits give low values 1.01 | S. cerevisiae deletion strains, locus YLR027C, strain aat2, hits give low values 1.03 | S. cerevisiae deletion strains, locus YLR039C, strain RIC1, hits give low values 1.06 | S. cerevisiae deletion strains, locus YLR058C, strain SHM2, hits give low values 1.02 | S. cerevisiae deletion strains, locus YLR102C, strain apc9, hits give low values 0.996 | S. cerevisiae deletion strains, locus YLR113W, strain HOG1, hits give low values 0.981 | S. cerevisiae deletion strains, locus YLR221C, strain rsa3, hits give low values 1.03 | S. cerevisiae deletion strains, locus YLR258W, strain gsy2, hits give low values 1.02 | S. cerevisiae deletion strains, locus YLR262C, strain YPT6 (second series), hits give low values 1.03 | S. cerevisiae deletion strains, locus YLR262C, strain YPT6, hits give low values 1.1 | S. cerevisiae deletion strains, locus YLR268W, strain sec22, hits give low values 0.993 | S. cerevisiae deletion strains, locus YLR320W, strain mms22, hits give low values 1.04 | S. cerevisiae deletion strains, locus YLR330W, strain CHS5, hits give low values 1.01 | S. cerevisiae deletion strains, locus YLR342W, strain FKS1 (second series), hits give low values 0.993 | S. cerevisiae deletion strains, locus YLR342W, strain FKS1, hits give low values 1.02 | S. cerevisiae deletion strains, locus YLR357W, strain rsc2, hits give low values 0.995 | S. cerevisiae deletion strains, locus YLR370C, strain arc18, hits give low values 1.02 | S. cerevisiae deletion strains, locus YLR371W, strain rom2, hits give low values 0.994 | S. cerevisiae deletion strains, locus YLR384C, strain iki3, hits give low values 1.01 | S. cerevisiae deletion strains, locus YLR418C, strain cdc73, hits give low values 1 | S. cerevisiae deletion strains, locus YML016C, strain PPZ1, hits give low values 1.02 | S. cerevisiae deletion strains, locus YML032C, strain rad52, hits give low values 0.982 | S. cerevisiae deletion strains, locus YML120C, strain ndi1, hits give low values 1.02 | S. cerevisiae deletion strains, locus YML124C, strain tub3, hits give low values 0.995 | S. cerevisiae deletion strains, locus YMR058W, strain fet3, hits give low values 1.02 | S. cerevisiae deletion strains, locus YMR078C, strain ctf18, hits give low values 0.99 | S. cerevisiae deletion strains, locus YMR125W, strain sto1, hits give low values 1 | S. cerevisiae deletion strains, locus YMR129W, hits give low values 1.01 | S. cerevisiae deletion strains, locus YMR205C, strain PFK2, hits give low values 1.04 | S. cerevisiae deletion strains, locus YMR223W, strain ubp8, hits give low values 0.997 | S. cerevisiae deletion strains, locus YMR231W, strain pep5, hits give low values 1.01 | S. cerevisiae deletion strains, locus YMR263W, strain SAP30, hits give low values 1.02 | S. cerevisiae deletion strains, locus YMR307W, strain GAS1, hits give low values 1.08 | S. cerevisiae deletion strains, locus YNL067W, strain RPL9B, hits give low values 1.02 | S. cerevisiae deletion strains, locus YNL071W, strain lat1, hits give low values 1.02 | S. cerevisiae deletion strains, locus YNL128W, strain TEP1, hits give low values 1.01 | S. cerevisiae deletion strains, locus YNL153C, strain GIM3, hits give low values 1.02 | S. cerevisiae deletion strains, locus YNL183C, strain NPR1, hits give low values 0.954 | S. cerevisiae deletion strains, locus YNL209W, strain ssb2, hits give low values 1.02 | S. cerevisiae deletion strains, locus YNL233W, strain BNI4, hits give low values 1.02 | S. cerevisiae deletion strains, locus YNL248C, strain rpa49, hits give low values 1.01 | S. cerevisiae deletion strains, locus YNL250W, strain rad50, hits give low values 0.993 | S. cerevisiae deletion strains, locus YNL271C, strain bni1, hits give low values 0.993 | S. cerevisiae deletion strains, locus YNL298W, strain CLA4, hits give low values 0.988 | S. cerevisiae deletion strains, locus YNL307C, strain MCK1, hits give low values 0.995 | S. cerevisiae deletion strains, locus YNL322C, strain KRE1 (second series), hits give low values 1.01 | S. cerevisiae deletion strains, locus YNL322C, strain KRE1, hits give low values 1.01 | S. cerevisiae deletion strains, locus YNR049C, strain mso1, hits give low values 1.02 | S. cerevisiae deletion strains, locus YNR052C, strain pop2, hits give low values 0.98 | S. cerevisiae deletion strains, locus YOL006C, strain TOP1, hits give low values 1.04 | S. cerevisiae deletion strains, locus YOL012C, strain htz1 0.894 | S. cerevisiae deletion strains, locus YOL147C, strain pex11, hits give low values 0.993 | S. cerevisiae deletion strains, locus YOR001W, strain rrp6, hits give low values 1 | S. cerevisiae deletion strains, locus YOR061W, strain CKA2, hits give low values 1.01 | S. cerevisiae deletion strains, locus YOR069W, strain VPS5, hits give low values 0.999 | S. cerevisiae deletion strains, locus YOR070C, strain gyp1, hits give low values 1.03 | S. cerevisiae deletion strains, locus YOR080W, strain dia2, hits give low values 1.02 | S. cerevisiae deletion strains, locus YOR083W, strain WHI5, hits give low values 1.03 | S. cerevisiae deletion strains, locus YOR106W, strain vam3, hits give low values 1.01 | S. cerevisiae deletion strains, locus YOR136W, strain idh2, hits give low values 0.977 | S. cerevisiae deletion strains, locus YOR144C, strain elg1, hits give low values 1 | S. cerevisiae deletion strains, locus YOR184W, strain ser1, hits give low values 0.974 | S. cerevisiae deletion strains, locus YOR231W, strain MKK1, hits give low values 0.983 | S. cerevisiae deletion strains, locus YOR265W, strain rbl2, hits give low values 1.01 | S. cerevisiae deletion strains, locus YOR270C, strain vph1, hits give low values 1.05 | S. cerevisiae deletion strains, locus YOR290C, strain snf2, hits give low values 1 | S. cerevisiae deletion strains, locus YOR316C, strain cot1, hits give low values 0.991 | S. cerevisiae deletion strains, locus YPL051W, strain arl3, hits give low values 1.03 | S. cerevisiae deletion strains, locus YPL055C, strain LGE1, hits give low values 1.04 | S. cerevisiae deletion strains, locus YPL078C, strain atp4, hits give low values 1.02 | S. cerevisiae deletion strains, locus YPL106C, strain sse1, hits give low values 1 | S. cerevisiae deletion strains, locus YPL240C, strain hsp82, hits give low values 1.01 | S. cerevisiae deletion strains, locus YPL241C, strain CIN2, hits give low values 0.995 | S. cerevisiae deletion strains, locus YPL256C, strain CLN2, hits give low values 0.967 | S. cerevisiae deletion strains, locus YPR119W, strain clb2, hits give low values 0.993 | S. cerevisiae deletion strains, locus YPR141C, strain kar3, hits give low values 0.99 | S. cerevisiae deletion strains, locus YPR163C, strain tif3, hits give low values 0.993 | S. cerevisiae deletion strains, locus YPR167C, strain met16, hits give low values 0.987 | S. cerevisiae deletion strains, strain wtn01, hits give low values 1 | S. cerevisiae strains, strain wild type, hits give low values 1.02
